A selection: hits, their analogues and other compounds. The true share with any hit is near 3.3%.
GRIN3A LBD mod: modulators (binders) of human NR3A ligand-binding domain. NR3A LBD differential scanning fluorimetry, Tm shift; 0% = protein alone, 100% = glycine-bound protein. Tm shift relative to glycine control, % at 25 µM. hit rate 2.5% among 340,000;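 active = melting temperature shift of at least 10% of the positive control shift, at one fixed dose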
HGIII-sPLA2 inh: Blocks human group III sPLA2 activity. Q9NZ20. QFRET BODIPY PC-A2 liposome hydrolysis, fluorescence. inhibition, % at 12.2 µM. hit rate 0.56% among 370,000;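 active = inhibition above mean plus 3 SD of compounds lying within the high and low control bounds, cut at about 19% in these data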;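 note: 0% = median of test compound wells and 100% = no enzyme DMSO wells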
Target sequence (Q9NZ20 whole entry, looked up): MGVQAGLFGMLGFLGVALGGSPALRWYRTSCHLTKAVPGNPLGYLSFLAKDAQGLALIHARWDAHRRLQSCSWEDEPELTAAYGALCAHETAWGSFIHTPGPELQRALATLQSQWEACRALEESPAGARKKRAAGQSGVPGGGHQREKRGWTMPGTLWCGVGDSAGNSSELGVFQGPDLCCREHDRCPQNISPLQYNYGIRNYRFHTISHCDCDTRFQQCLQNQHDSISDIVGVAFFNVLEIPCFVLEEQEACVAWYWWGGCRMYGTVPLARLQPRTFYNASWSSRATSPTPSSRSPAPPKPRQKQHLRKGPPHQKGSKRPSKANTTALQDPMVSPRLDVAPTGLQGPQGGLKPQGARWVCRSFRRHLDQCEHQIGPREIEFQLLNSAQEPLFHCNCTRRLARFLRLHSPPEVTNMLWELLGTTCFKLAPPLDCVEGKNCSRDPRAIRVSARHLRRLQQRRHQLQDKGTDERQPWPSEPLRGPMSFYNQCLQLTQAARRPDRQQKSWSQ
UBC13 inh: human UBC13 polyubiquitination inhibition | P61088 | UBC13 polyubiquitin chain formation, TR-FRET | inhibition, % at 20 µM | hit rate 0.47% among 330,000 | AID 485273; in the data active = inhibition above about 45%, passing the limit was not always enough
SUMO HTRF inh: blocks human SUMOylation mediated by UBC9 | HTRF SUMOylation assay, SAE1/SAE2 + UBC9, in vitro | inhibition, % at 35 µM | hit rate 0.36% among 290,000 | AID 2006; in the data active = inhibition above about 50%, passing the limit was not always enough
* hit, by the source's call; / = not tested or not shown.

SMILES | GRIN3A LBD mod | HGIII-sPLA2 inh | UBC13 inh | SUMO HTRF inh
CCC[C@H]1[C@@H](NC(=O)c2cccc(N(C)C)c2)CC[C@@]23CCCN2C(=O)CCC[C@@H]13 | / | 4 | / | /
N#Cc1ccccc1NCCCN1CCC(C(O)(c2ccccc2)c2ccccc2)CC1 | / | -11 | / | /
CC1CCCCC1NC(=O)/C(C#N)=C/c1ccc2c(c1)OCCO2 (configuration not stated) | 13* | / | 1 | 11
N#Cc1c(-c2cccc(Br)c2)cc(-c2ccco2)[nH]c1=O | -18 | -4 | -7 | 79*
CCCOc1ccc(C(=O)NNC(=S)NC(=O)c2cccs2)cc1 | -9 | 32* | -24 | -75
CC1(c2nnnn2-c2ccc3c(c2)OCCO3)CSCC(=O)N1CCc1c[nH]c2ccccc12 (configuration not stated) | / | -34 | / | /
CNC(=S)N/N=C/c1c(C)nn(-c2ccccc2)c1Cl | -5 | 9 | -5 | -10
Cc1ccc(-n2c(Cc3cccs3)nnc2SCc2ccc(Br)cc2)cc1 | / | -6 | / | /
Cc1ccc(NC(=O)c2cc(-c3ccccc3)n[nH]2)cc1 | 10* | -4 | 2 | 2
CCOC(=O)c1cccc(N2C(=O)Nc3ccccc3N2O)c1 | 18* | 6 | -2 | 8
COc1cccc(-c2nc(-c3ccccc3)no2)c1 | 2 | 2 | 3 | 12
Cn1c(=O)c(=O)n(C)c2cc(S(=O)(=O)N3CCN(CCO)CC3)ccc21 | / | 1 | / | /
CCCC[C@H](C(=O)N(C)c1ccccc1)[C@@H](O)c1ccc(C(C)=O)cc1 | / | -6 | / | /
CCSc1nsc(NC(=O)Nc2ccccc2F)n1 | -2 | -3 | 11 | 0
CNc1nc2c3ccccc3n(C(C)=O)c2s1 | 18* | 18 | 4 | -20
O=S1(=O)c2c(cccc2N2CC[C@H](O)C2)OCCCN1C1CC1 | / | 5 | / | /
CCn1c(=O)n(CC(=O)NC2CCCC(C)C2C)c(=O)c2ccccc21 (configuration not stated) | 11* | 12 | -2 | 0
O=C(Nc1ccccc1Cl)Oc1ccc(Cl)cc1Cl | 10* | 3 | 6 | 4
O=C(CSc1nnc(-c2ccccn2)n1-c1ccc(Cl)cc1)Nc1ccc2c(c1)OCCO2 | / | -3 | / | /
O=S(=O)(Nc1ccc(S(=O)(=O)N2CCOCC2)cc1)c1ccccc1 | 10* | -4 | 5 | -6
CCOC(=O)N1CCN(C(=O)c2ccc3c(c2)sc2nc(-c4ccc(OC)cc4)cn23)CC1 | -11 | -1 | 15 | 6
O=C(CN1c2ccccc2Sc2ccccc21)NNC(=O)Nc1cccc(Cl)c1 | 18* | -8 | -15 | 0
Cc1ccc(-c2c(C(=O)N/N=C/c3cccc(Cl)c3)nnn2-c2nonc2N)cc1 | 15* | -11 | -1 | 8
C=CCn1c(=O)c(C(=O)Nc2cccnc2)c(O)c2ccccc21 | -1 | 7 | 10 | 1
O=C1/C(=C\c2ccco2)SC(=S)N1c1ccc(O)cc1 | -3 | -3 | 1 | 57*
SMILES | GRIN3A LBD mod | HGIII-sPLA2 inh | UBC13 inh | SUMO HTRF inh
Oc1[nH]c(=S)sc1/C=C1\C(c2ccccc2)=Nc2ccccc21 | 16* | -5 | / | 19
CCCC(=O)Nc1cc2c(cc1C(C)=O)OCCO2 | -1 | 2 | 0 | 6
C#CCOCCOCCOCCNc1nc(N2CCN(C(=O)C(Cc3cc4ccccc4[nH]3)n3cc(C(N)C(C)CC)nn3)CC2)nc(N2CCN(C(=O)C(Cc3cc4ccccc4[nH]3)n3cc(C(N)C(C)CC)nn3)CC2)n1 (configuration not stated) | -6 | / | 94* | 6
Cc1cnc2cc(Cl)c(Cl)cc2n1 | 579* | 2 | 0 | 4
Nc1nonc1-n1nnc(C(=O)N/N=C/c2ccccc2)c1CSc1ccc(Cl)cc1 | 30* | 7 | 16 | -3
COc1ccc(OC)c(/C=C2\S/C(=N/NC(=O)c3ccc4ccccc4c3)NC2=O)c1 | 17* | -6 | / | /
CS(=O)(=O)c1ccc2nc(NC(=O)Nc3ccccc3F)sc2c1 | 3 | -5 | 11 | 4
Cc1ccc(C#N)c(SCc2ccccc2F)n1 | -3 | 0 | 5 | 8
COc1ccc(-c2nn(-c3ccccc3)cc2/C=C/C(=O)OCC(=O)Nc2cccc(C#N)c2)cc1 | 25* | 5 | 20 | 15
CCCOc1ccc(C(=O)Nc2ccccc2[N+](=O)[O-])cc1 | 4 | 3 | 4 | /
O=C(Nc1ccccc1)Nc1ccc(F)c([N+](=O)[O-])c1 | 26* | -18 | 2 | 10
COc1cccc(NC(=S)NN2CCN(C)CC2)c1 | 12* | 3 | -1 | 0
